Reference: ChEMBL document CHEMBL3988442, “University of Dundee, Small-Polar-MMV Screening Library” (2021)
The campaign covered roughly 48,000 compounds. About 13,000 (27%) showed an effect of 50% or more. The list shows a part of the results.

Test system: Wolbachia pipientis
Assay: Anti-Wolbachia Cell-Based Screen
Type: functional
Set-up: scale not given: in the data most compounds retested in dose-response had high values
Details: 5 µM

| Compound | Percent Effect [%] |
| --- | --- |
| Cc1ccnn1CC(=O)Nc1cc(-c2ccncc2)[nH]n1 | -6.833 |
| COCC1CCCCN1C(=O)c1cc(-c2cccc(OC)c2)n[nH]1 (configuration not stated) | -6.685 |
| Cc1nnsc1C(=O)N1CCC2(CC1)c1nc[nH]c1CCN2CC(C)C | -5.32 |
| CN(C)CC1CN(Cc2ccsc2)Cc2nccn2C1.O=C(O)C(F)(F)F.O=C(O)C(F)(F)F (configuration not stated) | -11.98 |
| COc1ccc(OCc2cc(C(=O)N3CCSCC3)n[nH]2)c(Cl)c1 | -44.95 |
| COc1cccc(-n2cc(CN(C)C(=O)c3cc[nH]n3)cn2)c1 | -0.6043 |
| c1cc(-c2nc3c(c(NCCc4c[nH]cn4)n2)CCNCC3)ccn1 | 6.655 |
| CCOc1ncccc1NC(=O)c1cc2c(s1)CCC2 | -11.29 |
| O=S1(=O)CCN(c2nc(C3CC3)ns2)CC1 | -15.72 |
| COc1ccnc(N2CCC(=O)N(CC3CC3)C(C(C)C)C2)n1 (configuration not stated) | -66.14 |
| CC(C)n1cc(C(=O)N2CCC(n3cc(C(C)(C)C)nn3)CC2)cn1 | 5.915 |
| CN(C)C(=O)NCc1cc(=O)n2c(n1)CN(Cc1ccoc1)CCC2.O=C(O)C(F)(F)F | 87.23 |
| Cc1ccc(OCCNC(=O)C(C)n2cncn2)cc1 (configuration not stated) | -5.656 |
| CC(=O)N1CCOC(c2c(C(=O)NC(C)(C)C)sc3ccccc23)C1 (configuration not stated) | 161.4 |
| N#Cc1c(F)cccc1N1CCC(NS(=O)(=O)c2cccs2)CC1 | -19.03 |
| O=C(c1ccncc1)N1CCC(Oc2cccc(C(F)(F)F)c2)CC1 | -12.2 |
| CC(c1ccc(Cl)cc1)N1CCN(CCNS(C)(=O)=O)CC1 (configuration not stated) | -1.965 |
| Cc1cc(Cl)ccc1-n1ncc(C(=O)NCC2COC(C)(C)O2)c1N (configuration not stated) | 154.2 |
| O=C(NCc1ccco1)[C@@]12CCO[C@@H]1CCN(CCN1CCCC1)C2 | -0.5732 |
| CCC1c2ccsc2CCN1C(=O)NCc1cc[nH]n1 (configuration not stated) | 5.553 |
| O=C(CCc1ccccn1)NCC(O)c1ccc(Cl)cc1Cl (configuration not stated) | -3.695 |
| O=C1N(c2ccc(F)cc2)Cc2nc(=O)n(Cc3cccc(Cl)c3)n21 | -4.998 |
| CC(C)OCCOCc1cccc(NC(=O)NCCn2ccnc2)c1 | 1.646 |

| Compound | Percent Effect [%] |
| --- | --- |
| O=C(N1CCCC1)N1CCC2(CC1)CN(c1cccnc1)C(=O)CO2.O=C(O)C(F)(F)F | 93.48 |
| CCCS(=O)(=O)N1CCO[C@H]2[C@H](OCc3ccccn3)CC[C@@H]21.O=C(O)C(F)(F)F | -14.38 |
| CC(=O)Nc1cccc(CN2CCN(C3=NCC(C)(C)S3)CC2)c1 | 100.4 |
| COc1cccc(N2CCN(Cc3nccn3C(C)C)CC2=O)c1 | 98.08 |
| COCc1nc(CN2CCOC(CNc3cccnn3)C2)cs1 (configuration not stated) | 82.18 |
| CCC(O)C1CCN(C(=O)Nc2nc(-c3ccccc3)ns2)CC1 (configuration not stated) | -13.79 |
| O=C(O)C(F)(F)F.O=C(O)C(F)(F)F.O=C(c1ccncc1)N1CC[C@@H]2[C@@H](CC1)OCCN2c1cccnc1 | -4.707 |
| Cc1nc2n(n1)CC(NCC(=O)NCC1(c3ccccc3)CC1)CC2 (configuration not stated) | -4.512 |
| CCN1CCC(NC(=O)CN2CCc3c(ncn3C3CC3)C2)CC1 | 104 |
| O=C(C1CCN(c2ccnc3ccc(Br)cc23)CC1)N1CCOCC1 | 20.8 |
| CCC[C@H]1CN(C(=O)c2ccc3[nH]c(CO)nc3c2)C[C@@H]1N | 98.53 |
| CCc1noc(CN2CCCN(Cc3cccs3)CC2)n1 | 74.2 |
| COc1ccc(-c2cc(C3CCNCC3)ccn2)cc1.Cl | 126.8 |
| CCOCC(O)CN1CCN(C(=O)c2ccc(OC)cc2)CC1 (configuration not stated) | 101.3 |
| Cc1cnn(-c2cccc(N3CCN(c4cc(C)nc(C)n4)CC3)n2)c1 | 4.719 |
| Cc1ccc(CN2CC(C(=O)N3CCCC3)C3(CCOCC3)C2)s1.O=C(O)C(F)(F)F (configuration not stated) | -16.58 |
| O=C(CN(Cc1ccco1)C1CC1)Nc1ccc(Br)cn1 | 5.807 |
| COCC(=O)N1CCC2(CC1)CCN(Cc1ccccn1)C2=O.O=C(O)C(F)(F)F | -18.96 |
| COC(=O)N1CCCC(C(=O)N(C)C)C1 (configuration not stated) | 5.213 |
| O=C(Cc1ccccc1)N1CCn2cc(Cn3cncn3)nc2C1 | 14.97 |
| CCC1=N[C@@]2(CC[C@@H]3CN(C(=O)Nc4ccc(F)cc4)C[C@@H]32)C(=O)N1 | -8.843 |
| O=S(=O)(Cc1cccc2cccnc12)NC(CO)c1ccco1 (configuration not stated) | -8.128 |
| Cc1ncnc2c1CCN(C(=O)CN(C)C)CC2.O=C(O)C(F)(F)F | -6.566 |

| Compound | Percent Effect [%] |
| --- | --- |
| COc1cccc(-c2nccc(C3CCCN3C)n2)c1 (configuration not stated) | 102 |
| O=C(CCCc1nc2ccccc2[nH]1)N1CCCC1c1ccncc1 (configuration not stated) | 8.641 |
| Cc1cc(C)nc(C2CCN(C(=O)CO)CC2)n1 | 128.5 |
| CC(C(=O)NCC(C)(C)c1ccc2c(c1)OCCO2)n1cncn1 (configuration not stated) | 97.81 |
| CCOCc1ccccc1NC(=O)NC1CCN(C2CCCC2)C1 (configuration not stated) | -8.399 |
| NC(=O)COc1ccc(CN2CCC(O)(CN3CCCCC3)C2)cc1Cl (configuration not stated) | -2.336 |
| NC(=O)c1cnn2c1NCC(CNC1(c3ccccc3)CCC1)C2 (configuration not stated) | 91.1 |
| O=C(CCNCc1cccc(O)c1)N1CCc2sccc2C1 | 2.464 |
| Cc1ccc(N2CCC3(CCN(Cc4csc(C)n4)CC3)CC2)nn1 | -10.89 |
| O=C1NCC(c2ccc(Cl)cc2)Cc2[nH]c(CCN3CCOCC3)nc21 (configuration not stated) | 104.7 |
| CCOc1ccc(N(C)Cc2nc(C)c(C)o2)cc1 | 2.822 |
| Cn1nc(CN2CCC(c3ccncc3)CC2)c2c(Cl)cccc21 | -3.245 |
| Cc1cc(N2CCCC(N(C)C)C2)n2nc(C)cc2n1 (configuration not stated) | 4.471 |
| CCc1ccc(CNC2(c3ccc(F)cc3)CCOCC2)o1 | 6.225 |
| CN1CCCN(S(=O)(=O)c2cnn(C)c2)c2cc(Cl)ccc21 | -13.02 |
| CCCOC(C)C(=O)N1CCC(O)(c2ccc3nc(C)ccc3c2)CC1 (configuration not stated) | -16.84 |
| Cc1nc(C(=O)N2CCN(C(=O)C3CCC3)[C@@H]3CS(=O)(=O)C[C@@H]32)cs1 | 7.717 |
| Cc1cc(-c2cnn(CCNC(=O)c3cc[nH]n3)c2C2CC2)on1 | 115.4 |
| Cc1cc(C)nc(N2CCN(C(=O)c3ccc(C4CCCO4)s3)CC2)n1 (configuration not stated) | 6.831 |
| O=C(O)C(F)(F)F.O=C(O)C(F)(F)F.O=C(O)C(F)(F)F.c1cncc(CN2CCCC3(COCCN(c4cnccn4)C3)C2)c1 (configuration not stated) | -4.353 |
| Cc1cccc(CNC[C@H]2Cn3ccnc3CO2)n1 | -11.54 |
